According to PubChem BioAssay (NCATS):
Results filed as inconclusive are left out. Active and inactive are the calls of the source. Unless noted, calls come from the whole dose curve; as a rule, active = well fitted curve in the direction sought with a large enough effect; inconclusive = small, poorly fitted or top-dose-only effect, or another doubt; inactive = no such curve, though single readings can be large; an effect the other way counts as inactive or inconclusive.

Experiments:
[1] = qHTS for differential inhibitors of proliferation of Plasmodium falciparum line Dd2 (AID 1882); conditions: Potency: Plasmodium falciparum Dd2 proliferation inhibition;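 note: series mostly up to about 29 µM; compound exposure of 72 h on infected erythrocytes; nearly all actives have a fitted effect of over 65% in size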
Summary of the method: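 RBC culture, 0.3% parasitemia / 2.5% Hct final; cpd added by pin tool in DMSO; 72 h, 37 C, 5% CO2; lysis buffer + SYBR Green I, o/n RT dark; FI 485/535; norm. to artemisinin 0.29 uM and DMSO.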

[2] = qHTS for differential inhibitors of proliferation of Plasmodium falciparum line W2 (AID 1883); conditions: Potency: Plasmodium falciparum W2 proliferation inhibition;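 note: potency is the fitted concentration of half-maximal effect; parasites grown with compound for 72 h before lysis and staining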
[3] = target: ATP-dependent DNA helicase Q1 (Homo sapiens) (UniProt P46063); test: qHTS Validation Assay for Inhibitors of RecQ-Like Dna Helicase 1 (RECQ1) (AID 2353)
Chain of ATP-dependent DNA helicase Q1 (Homo sapiens) (P46063 whole entry, looked up): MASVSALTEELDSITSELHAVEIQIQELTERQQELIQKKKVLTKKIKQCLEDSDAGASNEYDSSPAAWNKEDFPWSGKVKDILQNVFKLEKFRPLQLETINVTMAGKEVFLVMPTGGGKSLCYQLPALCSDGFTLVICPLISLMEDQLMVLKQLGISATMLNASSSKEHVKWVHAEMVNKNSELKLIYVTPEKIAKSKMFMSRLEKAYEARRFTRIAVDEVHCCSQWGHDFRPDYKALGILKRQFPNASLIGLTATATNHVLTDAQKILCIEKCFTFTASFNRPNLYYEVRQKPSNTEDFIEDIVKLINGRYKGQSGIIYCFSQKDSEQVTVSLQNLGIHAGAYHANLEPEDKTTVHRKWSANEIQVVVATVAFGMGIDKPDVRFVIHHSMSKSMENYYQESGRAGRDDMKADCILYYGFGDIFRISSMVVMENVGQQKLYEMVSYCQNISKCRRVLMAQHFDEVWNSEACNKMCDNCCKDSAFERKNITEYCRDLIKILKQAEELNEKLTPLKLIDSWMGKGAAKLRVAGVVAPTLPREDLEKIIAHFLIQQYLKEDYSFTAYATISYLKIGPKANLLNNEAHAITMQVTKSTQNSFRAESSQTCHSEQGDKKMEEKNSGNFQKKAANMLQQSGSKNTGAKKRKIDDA
Summary of the method: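 RECQ1T1 50 nM; forked duplex (20 bp + 30-nt ss tails) 200 nM, ATP 2 mM final; pH 8.0, 2 mM MgCl2, 2.5 ug/ml poly(dI-dC); 15 min compound preincubation; discontinuous kinetic read over 2 h at RT.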

[4] = Cytometric Cell-Based qHTS for Inhibitors of the mTORC1 Signaling Pathway in MEF (Tsc2-/-, p53-/-) Cells (AID 2660);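 note: Tsc2 and p53 null MEFs carrying empty vector with compound for 24 h; percent of cells above a phospho-rpS6 to PI ratio cutoff in each well; series mostly up to about 38 µM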
Summary of the method: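 Readout: Alexa-488 phospho-rpS6 (Ser235/236) intensity divided by PI intensity, thresholded against 7.5 nM rapamycin wells and reported as % positive cells. PI cell count served as the viability measure. Compound exposure was 24 hrs at 37 degree Celsius.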

[5] = High Content Imaging Cell-Based qHTS for Inhibitors of the mTORC1 Signaling Pathway in MEF (Tsc2-/-, p53-/-) Cells (AID 2666);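 note: percent of cells scored positive for phospho-rpS6 Ser235/236 immunostaining by imaging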
Summary of the method: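 Tsc2-/-, p53-/- MEFs (empty-vector stable) grown in DMEM + 10% FBS were exposed to compounds for 24 hrs at 37 degree Celsius, fixed, and stained with Alexa-488 anti-phospho-rpS6 Ser235/236 plus Hoechst. Imaging gave the percentage of positive cells per well.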

[6] = High Content Imaging Cell-Based qHTS for Inhibitors of the mTORC1 Signaling Pathway in MEF Cells (AID 2667);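 note: Tsc2-/- p53-/- MEFs stably re-expressing wild-type Tsc2 exposed 24 h; series mostly up to about 38 µM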
Summary of the method: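 Tsc2-/-, p53-/- MEFs stably re-expressing WT Tsc2, grown in DMEM + 10% FBS, were treated with compounds for 24 hrs at 37 degree Celsius, fixed, and stained with Alexa-488 phospho-rpS6 Ser235/236 antibody plus Hoechst; results given as % positive cells.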

[7] = Cytometry Cell-Based qHTS for Inhibitors of the mTORC1 Signaling Pathway in MEF cells (AID 2668);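 note: Tsc2-/- p53-/- mouse embryonic fibroblasts stably re-expressing wild-type Tsc2; percent cells positive for phospho-rpS6 Ser235/236 relative to propidium iodide stain; series mostly up to about 38 µM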
Summary of the method: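 Read-out: phospho-rpS6 Ser235/236 immunofluorescence normalized to propidium iodide intensity, scored as % active cells against a rapamycin (7.5 nM) threshold. Cells: Tsc2-/-, p53-/- MEFs stably expressing WT Tsc2, compound-treated 24 hrs at 37 degree Celsius.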

[8] = Validation screen for small molecules that induce DNA re-replication in MCF 10A normal breast cells (AID 463097); note: nearly all actives have a fitted effect of over 60% in size
Summary of the method: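 250 MCF 10A cells/well; compound pin-transferred; 48 hr, 37 C, 5% CO2; Hoechst 40 min; imaged 405/500-530 nm. Hits = more high-intensity nuclei.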

[9] = target: Ubiquitin carboxyl-terminal hydrolase 2 (Homo sapiens) (UniProt O75604); test: qHTS Validation Assay for Inhibitors of Ubiquitin-specific Protease USP2a Using CHOP2 as the Reporter (AID 463106)
Chain of Ubiquitin carboxyl-terminal hydrolase 2 (Homo sapiens) (O75604 whole entry, looked up): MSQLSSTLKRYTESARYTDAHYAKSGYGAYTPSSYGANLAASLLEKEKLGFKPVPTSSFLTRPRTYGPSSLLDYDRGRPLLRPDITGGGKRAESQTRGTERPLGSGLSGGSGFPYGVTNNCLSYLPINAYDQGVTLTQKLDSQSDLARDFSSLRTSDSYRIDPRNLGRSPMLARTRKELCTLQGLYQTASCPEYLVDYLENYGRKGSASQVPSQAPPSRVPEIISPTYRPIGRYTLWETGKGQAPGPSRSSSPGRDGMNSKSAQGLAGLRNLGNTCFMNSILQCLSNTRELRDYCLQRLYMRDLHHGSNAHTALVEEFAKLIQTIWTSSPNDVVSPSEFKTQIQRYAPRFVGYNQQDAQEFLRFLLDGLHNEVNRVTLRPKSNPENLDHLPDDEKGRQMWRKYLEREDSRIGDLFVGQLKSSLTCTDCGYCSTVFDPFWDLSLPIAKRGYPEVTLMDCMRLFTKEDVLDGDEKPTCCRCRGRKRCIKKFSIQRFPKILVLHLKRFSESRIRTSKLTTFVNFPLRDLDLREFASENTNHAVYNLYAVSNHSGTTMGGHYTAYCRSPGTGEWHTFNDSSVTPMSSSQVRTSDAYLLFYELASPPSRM
Summary of the method: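 Readout was coupled fluorescence (Ex 485/Em 531 nm), read 60 min after adding 25 nM final Ub-CHOP2 and 25 nM reporter substrate. Beforehand, 10 nM final USP2 core had 30 min at RT with compound in pH 8.0 buffer. Curves were fitted after normalization to NEM and flagged for artifacts using time-zero reads.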

[10] = target: DNA polymerase III PolC-type (Bacillus subtilis (strain 168)) (UniProt P13267); test: qHTS Validation Assay for the Inhibitors of DNA Replication in Gram-Positive Bacteria (AID 485295);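 note: reconstituted holoenzyme with PolC plus beta clamp SSB and primase; PicoGreen fluorescence of double-stranded DNA made on primed circular M13 template; series mostly up to about 57 µM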
Chain of DNA polymerase III PolC-type (Bacillus subtilis (strain 168)) (P13267 whole entry, looked up): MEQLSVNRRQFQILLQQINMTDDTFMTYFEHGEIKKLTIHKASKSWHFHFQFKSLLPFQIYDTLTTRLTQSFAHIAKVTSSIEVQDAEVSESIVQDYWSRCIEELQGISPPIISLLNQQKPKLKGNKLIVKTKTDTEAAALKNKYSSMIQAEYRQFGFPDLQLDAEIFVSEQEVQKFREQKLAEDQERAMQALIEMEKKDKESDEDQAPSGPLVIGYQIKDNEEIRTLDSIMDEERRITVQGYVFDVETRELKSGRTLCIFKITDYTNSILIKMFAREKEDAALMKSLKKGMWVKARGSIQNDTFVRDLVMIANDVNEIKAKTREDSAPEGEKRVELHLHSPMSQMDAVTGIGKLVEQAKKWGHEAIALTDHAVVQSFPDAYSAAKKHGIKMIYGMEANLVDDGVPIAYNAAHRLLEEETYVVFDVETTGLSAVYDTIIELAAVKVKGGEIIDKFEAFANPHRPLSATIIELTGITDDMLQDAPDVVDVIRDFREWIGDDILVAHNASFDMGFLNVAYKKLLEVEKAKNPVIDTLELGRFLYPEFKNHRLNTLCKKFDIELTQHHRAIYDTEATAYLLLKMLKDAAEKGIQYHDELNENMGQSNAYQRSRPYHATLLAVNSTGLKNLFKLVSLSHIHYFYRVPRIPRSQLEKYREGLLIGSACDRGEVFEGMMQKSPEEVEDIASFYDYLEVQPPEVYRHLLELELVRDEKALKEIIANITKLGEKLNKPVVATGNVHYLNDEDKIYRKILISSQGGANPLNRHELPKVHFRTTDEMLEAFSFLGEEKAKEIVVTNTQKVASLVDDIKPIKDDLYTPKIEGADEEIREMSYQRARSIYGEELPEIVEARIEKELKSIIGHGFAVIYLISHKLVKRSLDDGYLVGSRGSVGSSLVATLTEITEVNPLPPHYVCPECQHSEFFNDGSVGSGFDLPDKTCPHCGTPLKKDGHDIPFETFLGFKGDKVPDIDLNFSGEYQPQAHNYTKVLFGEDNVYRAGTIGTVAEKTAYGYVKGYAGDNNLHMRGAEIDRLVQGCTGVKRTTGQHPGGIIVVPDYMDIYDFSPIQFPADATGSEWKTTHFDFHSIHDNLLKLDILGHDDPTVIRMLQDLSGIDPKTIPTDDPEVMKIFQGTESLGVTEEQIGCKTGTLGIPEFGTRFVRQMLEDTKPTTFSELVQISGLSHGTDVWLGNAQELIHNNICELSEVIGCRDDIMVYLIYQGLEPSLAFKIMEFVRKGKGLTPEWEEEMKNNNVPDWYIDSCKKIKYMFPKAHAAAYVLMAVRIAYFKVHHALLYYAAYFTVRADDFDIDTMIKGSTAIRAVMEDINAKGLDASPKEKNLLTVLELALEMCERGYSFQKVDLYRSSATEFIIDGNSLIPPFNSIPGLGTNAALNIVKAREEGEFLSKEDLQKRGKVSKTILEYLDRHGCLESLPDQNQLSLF
Summary of the method: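 PicoGreen fluorescence (ex 480–485/em 535–540 nm) reports dsDNA synthesized on ssM13Gori template with dNTPs/NTPs. Enzyme: holoenzyme rebuilt from purified PolC, beta subunit, SSB and primase. Compound preincubated before substrate addition; RT throughout.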

[11] = target: Tumor susceptibility gene 101 protein (Homo sapiens) (UniProt Q99816); test: qHTS Validation Assay for Iinhibitors of HIV-1 Budding by Blocking the Interaction of PTAP/TSG101 (AID 485342; calls by dose curve)
Chain of Tumor susceptibility gene 101 protein (Homo sapiens) (Q99816 whole entry, looked up, the tested form may be a part): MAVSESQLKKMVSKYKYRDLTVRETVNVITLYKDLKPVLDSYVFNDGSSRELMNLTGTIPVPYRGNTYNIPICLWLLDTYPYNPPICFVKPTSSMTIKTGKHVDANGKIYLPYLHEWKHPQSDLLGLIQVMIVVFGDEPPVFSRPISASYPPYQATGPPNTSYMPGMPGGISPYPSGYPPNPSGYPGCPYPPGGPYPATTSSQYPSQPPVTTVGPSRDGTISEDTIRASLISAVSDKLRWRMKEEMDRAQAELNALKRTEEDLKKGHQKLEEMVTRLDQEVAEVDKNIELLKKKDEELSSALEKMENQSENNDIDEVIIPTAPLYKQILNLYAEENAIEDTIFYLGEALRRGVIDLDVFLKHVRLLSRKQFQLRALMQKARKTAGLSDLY
Summary of the method: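 FP read-out: FITC-PTAP peptide, 50 nM final, binding Tsg101 binding domain, 10 uM final; 20 min r.t.; 10 mM HEPES pH 7.5, 0.15 M NaCl, 0.01% Tween 20, 3 mM EDTA, 0.1 mM TCEP.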

[12] = target: Beta-2 adrenergic receptor (Homo sapiens) (UniProt P07550); test: qHTS validation assay of beta-arrestin-biased ligands of beta2-adrenergic receptor (AID 485366)
Chain of Beta-2 adrenergic receptor (Homo sapiens) (P07550 whole entry, looked up): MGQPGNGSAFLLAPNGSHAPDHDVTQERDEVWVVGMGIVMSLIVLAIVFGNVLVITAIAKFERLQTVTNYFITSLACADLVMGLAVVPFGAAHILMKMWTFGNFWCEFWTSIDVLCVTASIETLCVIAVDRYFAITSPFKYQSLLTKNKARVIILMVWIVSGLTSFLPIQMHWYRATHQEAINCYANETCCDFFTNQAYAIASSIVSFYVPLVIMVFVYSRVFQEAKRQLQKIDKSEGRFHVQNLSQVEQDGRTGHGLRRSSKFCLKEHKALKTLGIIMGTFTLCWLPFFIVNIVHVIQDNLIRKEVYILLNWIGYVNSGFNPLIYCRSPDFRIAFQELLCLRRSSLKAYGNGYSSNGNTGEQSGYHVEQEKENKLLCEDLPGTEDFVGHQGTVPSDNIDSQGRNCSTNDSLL
Summary of the method: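 Agonist activity is measured as luciferase luminescence downstream of beta-arrestin recruitment to recombinant beta2-AR in Tango cells. Exposure lasts 18 hr at 37 degrees C, and curves are categorized by r2, response size and activity.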

[13] = target: Ferritin light chain (Equus caballus) (UniProt P02791); test: qHTS Validation Assay for Identification of Novel General Anesthetics (AID 2323); note: series mostly up to about 77 µM
Chain of Ferritin light chain (Equus caballus) (P02791 2-175 limits assumed): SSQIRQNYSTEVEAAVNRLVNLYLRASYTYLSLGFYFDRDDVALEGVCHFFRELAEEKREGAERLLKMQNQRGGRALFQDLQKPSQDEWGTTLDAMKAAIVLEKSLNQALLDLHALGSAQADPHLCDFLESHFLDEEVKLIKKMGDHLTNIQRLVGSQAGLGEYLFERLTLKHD
Summary of the method: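 10 uM horse-spleen apoferritin + 1-AMA (50% saturated, PBS); cpd pin-transferred, 10 min RT. Ex 380/Em 535 nm endpoint. Activity normalized between free 1-AMA and 1-AMA/apoferritin; 4-parameter Hill fit of concentration-response.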

[14] = target: ATP-dependent 6-phosphofructokinase (Trypanosoma brucei brucei) (UniProt O15648); test: qHTS Validation Assay to Find Inhibitors of T. brucei phosphofructokinase (AID 485368)
Chain of ATP-dependent 6-phosphofructokinase (Trypanosoma brucei brucei) (O15648 whole entry, looked up): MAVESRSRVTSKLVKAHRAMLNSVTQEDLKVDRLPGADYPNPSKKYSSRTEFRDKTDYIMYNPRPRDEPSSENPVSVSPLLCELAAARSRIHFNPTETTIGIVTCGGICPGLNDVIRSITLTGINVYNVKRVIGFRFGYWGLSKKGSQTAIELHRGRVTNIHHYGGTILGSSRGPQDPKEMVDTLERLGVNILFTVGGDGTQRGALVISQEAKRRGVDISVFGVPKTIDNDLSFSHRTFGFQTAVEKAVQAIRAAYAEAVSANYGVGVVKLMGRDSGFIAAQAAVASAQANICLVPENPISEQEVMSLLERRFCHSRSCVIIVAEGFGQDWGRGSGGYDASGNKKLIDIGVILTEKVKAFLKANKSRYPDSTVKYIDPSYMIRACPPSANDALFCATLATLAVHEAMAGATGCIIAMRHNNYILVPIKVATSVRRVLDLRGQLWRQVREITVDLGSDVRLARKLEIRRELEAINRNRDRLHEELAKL
Summary of the method: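 Inhibition derived from concentration-response curves of luminescence, ranked by r2, response size and curve class; the underlying reaction used 1.25 nM PFK, 0.1 mM ATP and 0.5 mM F6P, 45 min, room temperature.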

[15] = Quantitative high throughput screen for delayed death inhibitors of the malarial parasite plastid, 96 hour incubation (AID 488745);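 note: luciferase-expressing P. falciparum in erythrocytes at 2% hematocrit and 0.1% parasitemia; series mostly up to about 29 µM; nearly all actives have a fitted effect of over 70% in size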
Summary of the method: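 Luciferase-expressing P. falciparum, infected RBCs 2% Hct/0.1% parasitemia (final); 96 h cpd exposure, 37 C, 5% CO2; RPMI 1640 + 0.5% Albumax, bicarbonate, gentamycin. Readout: luminescence loss = growth inhibition.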

[16] = target: RecQ-like DNA helicase BLM (Homo sapiens) (UniProt P54132); test: qHTS Validation Assay for Inhibitors of Bloom's syndrome helicase (BLM) (AID 2364)
Summary of the method: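 Forked 20-bp duplex substrate (200 nM, TAMRA/BHQ-2) plus 2 mM ATP added after 15 min compound preincubation with 50 nM enzyme, pH 8.0, poly(dI-dC) 2.5 ug/ml. Strand separation followed by fluorescence (525/598 nm) over 2 h, normalized to enzyme-free and DMSO controls.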

[17] = qHTS Assay for Identification of Small Molecule Inducers of Hypoxia Response (AID 2120; active = well fitted curve in the direction sought with a large enough effect in the signal ratio, with a control signal flat, not every such curve was filed as active; the % refers to the signal ratio)
Summary of the method: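 Read-out: CCF4 FRET emission ratio 460nm/530nm (excitation 405nm), converted to %Activity, with AC50 fitted across a compound titration. ME-180 cells carried an HRE-driven beta-lactamase reporter; compound exposure 17 h, 37 degrees C.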

Measured: Potency

O=C1N=C(O)CN1/N=C/c1ccc(-c2ccc([N+](=O)[O-])cc2)o1
active: [2] 7.08 µM
not listed: [13] | [14] | [15] | [16] | [17]
inactive: all other assays above

CC(C)NC[C@H](O)c1ccc(O)c(O)c1
not listed: [2] | [12] | [16] | [17]
inactive: all other assays above

CN(C)CCC=C1c2ccccc2CCc2ccccc21
not listed: [1] | [2] | [6] | [7] | [17]
inactive: all other assays above

CCCn1cnc2c1c(=O)n(CCCCC(C)=O)c(=O)n2C
active: [2] 12.6 µM
not listed: [16] | [17]
inactive: all other assays above

Nc1ncnc2c1ncn2[C@@H]1O[C@H](CO)[C@@H](O)[C@H]1O
inactive: [4] | [5] | [6] | [7] | [9] | [10] | [11] | [12] | [14]

CC12CCC(CC1)C(C)(C)O2
inactive: [17]

Oc1cccc(O)c1
inactive: [17]

O=C1c2c(O)cccc2Cc2cccc(O)c21
inactive: [17]

O=C1O[C@H]([C@@H](O)CO)C(O)=C1O
inactive: [17]
